The whole screen tested about 220,000 compounds, of which about 16,000 (7.3%) were called active. Inconclusive results (about 25%) are left out. Calls come from the whole dose curve; as a rule, active = well fitted inhibition curve with a large enough effect (not every such curve was filed as active); inconclusive = small, poorly fitted or top-dose-only effect, or another doubt; inactive = no such curve, though single readings can be large or run the other way. The list comes from a sample in which actives are over-represented; it also holds similar structures and randomly drawn compounds. Square brackets hold non-standard residues; d marks the D form. Peptide text beside a SMILES is read from it. ξ: configuration not given here. ξM = CSCCC(N)C(=O)O
biological target: Aldehyde dehydrogenase 1A1 (Homo sapiens) (UniProt P00352); assay: qHTS Assay for Inhibitors of Aldehyde Dehydrogenase 1 (ALDH1A1); details: Purified ALDH1A1, NADH fluorescence, propionaldehyde substrate; series mostly up to 75.3 µM; activity, negative = inhibition: at the top concentration;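 for activity, negative = inhibition: plate controls were no enzyme wells and a reference inhibitor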
Sequence (P00352 whole entry, looked up): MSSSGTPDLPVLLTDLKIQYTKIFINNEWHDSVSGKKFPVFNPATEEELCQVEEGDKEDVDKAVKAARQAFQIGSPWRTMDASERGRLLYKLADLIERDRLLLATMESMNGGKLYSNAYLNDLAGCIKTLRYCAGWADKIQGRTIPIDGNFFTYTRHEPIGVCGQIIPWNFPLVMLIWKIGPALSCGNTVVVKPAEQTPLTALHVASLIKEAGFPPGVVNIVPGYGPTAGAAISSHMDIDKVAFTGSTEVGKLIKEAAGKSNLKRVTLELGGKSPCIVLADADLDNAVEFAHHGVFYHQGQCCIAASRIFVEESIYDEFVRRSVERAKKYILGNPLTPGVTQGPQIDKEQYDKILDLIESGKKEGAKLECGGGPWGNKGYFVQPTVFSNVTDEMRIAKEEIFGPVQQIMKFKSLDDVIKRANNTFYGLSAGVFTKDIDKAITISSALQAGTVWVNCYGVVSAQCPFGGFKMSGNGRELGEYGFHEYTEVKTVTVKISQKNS
Potency is the fitted concentration of half-maximal effect.

| Structure (SMILES) | activity, negative = inhibition | Potency |
| --- | --- | --- |
| O=C1Nc2ccc(Br)cc2/C1=N/N=C/C1=C(N2CCOCC2)C(=C\c2ccccc2)/CC1 | – | 8.91 µM (active) |
| Cn1nnnc1SCC(=O)Nc1nc2ccccc2s1 | -8.43% (inactive) | – |
| Cc1c(CCO)sc[n+]1CC(=O)OC12CC3CC(CC(C3)C1)C2 | 5.18% (inactive) | – |
| CCN(c1ccccc1)S(=O)(=O)c1cccc(C(=O)O)c1 | 13.3% (inactive) | – |
| COc1cccc(NC(=O)CN(C)C(C)C(=O)Nc2ccc(C#N)cc2)c1 (stereo not given) | 1.94% (inactive) | – |
| Cc1cccc(C)c1NC(=O)CSc1ccc([N+](=O)[O-])cn1 | 5.34% (inactive) | – |
| O=C(CSC(=S)N1CCOCC1)c1ccccc1 | -11.8% (inactive) | – |
| CCC(=O)c1ccc(OCC(O)Cn2nc(C)c(C(C)=O)c2C)cc1 (stereo not given) | 6.23% (inactive) | – |
| CCOC(=O)CNC(=O)c1nn(-c2cccc(OC)c2)c(=O)c2ccccc12 | -2.61% (inactive) | – |
| CCN(CC)S(=O)(=O)c1ccc(N(C)Cc2cccc(OC)c2OC)nc1 | -13% (inactive) | – |
| COc1ccc(SCc2noc(C(=O)NCC3CCCO3)c2C(=O)O)cc1 (stereo not given) | 1.65% (inactive) | – |
| CCc1nc2ccccc2c(C(=O)OC2CCCCC2=O)c1C (stereo not given) | 0.702% (inactive) | – |
| Cc1ccc(CC2CC(=O)N(c3nc(C)cc(C)n3)C2=O)cc1 (stereo not given) | -7.81% (inactive) | – |
| CCN(CC)CC1(O)CCN(C(=O)c2ccc(Cl)c(Cl)c2)CC1 | -1.58% (inactive) | – |
| Cc1ccc(CNC(=O)c2cccnc2Cl)cc1 | 11.7% (inactive) | – |
| CCc1ccc2c(c1)C1(NN=C(c3ccccc3)S1)C(=O)N2 (stereo not given) | – | 28.2 µM (active) |
| C=CCn1c(=O)c2ccccc2n2c(SCC(=O)N3CCCc4ccccc43)nnc12 | – | 4.47 µM (active) |
| NC(=O)c1ccsc1NC(=O)c1ccco1 | – | 25.1 µM (active) |
| CCOC(=O)C1C(=O)NCC1c1ccccc1 (stereo not given) | 6.09% (inactive) | – |
| O=C(NCc1cccnc1)c1nc(-c2cccs2)no1 | 9.75% (inactive) | – |
| CCCCCC1CCC(c2nnc(SCC(C)=O)o2)CC1 (stereo not given) | -4.68% (inactive) | – |
| CCCCN1C(=O)CCC(C(=O)O)C1c1ccc(OC)cc1 (stereo not given) | 17.7% (inactive) | – |

| Structure (SMILES) | activity, negative = inhibition | Potency |
| --- | --- | --- |
| N=c1c2c3c(sc2ncn1N)CCCC3 | 9.22% (inactive) | – |
| COC(=O)c1ccc(CN2CCN(CCCc3ccccc3)C(CCO)C2)cc1 (stereo not given) | -0.394% (inactive) | – |
| COc1cc(C2/C(=C(\O)c3ccc4c(c3)CC(C)O4)C(=O)C(=O)N2Cc2ccco2)ccc1O (stereo not given) | 6.76% (inactive) | – |
| Cn1c(SCc2c(F)cccc2Cl)nnc1-c1cnccn1 | – | 12.6 µM (active) |
| O=C(/C=C/c1ccco1)Nc1ccc(Oc2ccccc2)cc1 | 2.63% (inactive) | – |
| CC1(OC(=O)CCc2ccccc2)C(=O)C=C2C=C(c3ccc(C#N)cc3)N(CCc3ccccn3)C=C2C1=O (stereo not given) | 10.1% [at 13.5 µM] (inactive) | – |
| COc1ccccc1Oc1ccc(S(=O)(=O)Nc2cccnc2)cc1 | 37.8% (inactive) | – |
| CCc1nnc(NC(=O)CSc2nc(SC)ns2)s1 | 3.53% (inactive) | – |
| CC(/C=N/NC(=O)c1cc(-c2ccc3ccccc3c2)n[nH]1)=C\c1ccco1 | -3.35% (inactive) | – |
| Cc1ccc(C(=O)COC(=O)CCCC(=O)NC2CCCCC2)cc1[N+](=O)[O-] | -7.14% (inactive) | – |
| COc1ccccc1NC(=O)c1c(Br)cnn1C | 3.41% (inactive) | – |
| COc1ccc(CCN(C)CCN2C(=O)c3ccccc3C2=O)cc1OC | 0.416% (inactive) | – |
| CCCn1nc(C(=O)N2CCCc3ccccc32)c2ccccc2c1=O | 0.156% (inactive) | – |
| O=S(=O)(NCC1CCCO1)c1cnc(Cl)c(Cl)c1 (stereo not given) | – | 3.55 µM (active) |
| CCC1=C/C(=C\c2ccc3c(c2)OCO3)C(=O)S1 | – | 28.2 µM (active) |
| Cc1ccc(S(=O)(=O)N(CC(=O)NCCSC2CCCCC2)c2ccccc2F)cc1 | -12.3% (inactive) | – |
| O=C(CC1SC(=Nc2ccccc2)N(Cc2ccccn2)C1=O)Nc1cccc(Cl)c1 (stereo not given) | – | 20 µM (active) |
| CN1CC(c2ccccc2)C2(COc3ccccc3C2=O)C12C(=O)Nc1ccccc12 (stereo not given) | – | 7.94 µM (active) |
| N#CC1=C(N)N(c2ccc(F)cc2)C(=O)C1 | – | 22.4 µM (active) |
| Cc1cccc(N2CCC(NCc3c(C(=O)N4CCCCC4)nc4c(C)cccn34)CC2)c1 | -8.03% (inactive) | – |
| CC(=O)c1ccc(N2CCN(S(=O)(=O)c3c(C)[nH]c(=O)[nH]c3=O)CC2)cc1 | 15.3% (inactive) | – |
| Cn1c(=O)n(C)c2cc(NS(=O)(=O)c3ccc(F)cc3)ccc21 | -6.74% (inactive) | – |

| Structure (SMILES) | activity, negative = inhibition | Potency |
| --- | --- | --- |
| CCC(C)NC(=O)c1nn(C)c(=O)c2ccccc12 (stereo not given) | 5.8% (inactive) | – |
| O=C(Nc1nc(-c2cccnc2)cs1)c1ccccc1F | 1.94% (inactive) | – |
| O=S(=O)(Cc1ccccc1)c1nc2ccccc2n1Cc1ccccn1 | 2.81% (inactive) | – |
| O=C(/C=C/c1cc2c(cc1Br)OCO2)NCc1ccc(Cl)cc1 | -10.2% (inactive) | – |
| NNC(=O)C1CC(O)CN1S(=O)(=O)c1ccc(Cl)cc1 (stereo not given) | 4.39% (inactive) | – |
| Cc1ccc(C(=O)N2CCCCCC2)cc1Br | 7.25% (inactive) | – |
| O=C(CSc1ncn[nH]1)Nc1nsc(-c2ccccc2)n1 | 4.35% (inactive) | – |
| CC(C)(C)[C@H]1C=C(C(=O)NCc2ccccc2)O[C@@H](OCc2ccc(CO)cc2)C1 | -0.163% (inactive) | – |
| CN(Cc1cccc2ncccc12)C(=O)CC1C(=O)NCCN1Cc1ccc(F)cc1 (stereo not given) | -10% (inactive) | – |
| O=C(/C=C/c1ccccc1)Oc1coc(CSc2ncccn2)cc1=O | -8.97% (inactive) | – |
| CC(=O)c1ccc(-c2nnc(CCC(=O)N(C)Cc3cnc4ccccn34)o2)s1 | -2.91% (inactive) | – |
| COC(=O)CSC1=C(C#N)C(c2ccccc2OC)C(C(=O)OC)C(=O)N1 (stereo not given) | 5.25% (inactive) | – |
| C/C(=N\NC(=O)c1cccnc1)c1ccc(-c2ccccc2)cc1 | 17.9% (inactive) | – |
| Cc1ccc(F)c(NC(=O)CCc2ccccc2)c1 | -2.03% (inactive) | – |
| CCOc1cccc(-n2nnnc2-c2ccc(OC)cc2)c1 | – | 25.1 µM (active) |
| CCN(CC)CCNC(=O)c1ccc(NS(=O)(=O)c2ccc3c(c2)OCCO3)cc1 | 1.71% (inactive) | – |
| CC(C)C(=O)Nc1c(O)c2ccccc2[nH]c1=O | -14.2% (inactive) | – |
| N#CCCN1CCN(S(=O)(=O)c2ccc(S(=O)(=O)N3CCCC3)cc2)CC1 | -6.46% (inactive) | – |
| O=C(Nn1cnnc1)c1ccc([N+](=O)[O-])cc1 | -5.53% (inactive) | – |
| CCOc1ccc(-n2c(O)c(/C=N/Nc3nc(C)cc(C)n3)c3ccccc3c2=O)cc1 | – | 5.01 µM (active) |
| Cc1ccccc1-n1c(C)cc(/C=C2\NC(=O)NC2=O)c1C | 0.873% (inactive) | – |
| COC(=O)c1cc(NC(=O)c2nn(C)c(=O)c3ccccc23)cc(C(=O)OC)c1 | -2.63% (inactive) | – |

| Structure (SMILES) | activity, negative = inhibition | Potency |
| --- | --- | --- |
| CC(=O)NC(Cc1ccc(F)c(F)c1)C(=O)NC1CCN(c2nnnn2-c2ccccc2)CC1 (stereo not given) | – | 3.16 µM (active) |
| Cn1c(-c2ccccc2)c[n+]2c1CCCCC2 | 9.53% (inactive) | – |
| CN(C)/C=C1/Nc2ccccc2C1=O | – | 25.1 µM (active) |
| O=C(Nc1ccc(Br)c2cccnc12)c1ccc(Cn2cc([N+](=O)[O-])cn2)o1 | -4.37% (inactive) | – |
| O=C(CC1NCCNC1=O)Nc1ccc(Oc2ccccc2)cc1 (stereo not given) | – | 20 µM (active) |
| O=[N+]([O-])c1cccc(/C([O-])=C(/C(=S)Nc2ccccc2F)[n+]2ccccc2)c1 | – | 22.4 µM (active) |
| COc1ccc(/C=C(\C#N)C(=O)NCCCn2ccnc2)cc1 | -1.14% (inactive) | – |
| CCN(CC)S(=O)(=O)c1ccc(N2CCOCC2)c(C(=O)O)c1 | 5.53% (inactive) | – |
| CCOc1cnc(C(=O)NNC(=O)c2ccccc2Br)o1 | 2.5% (inactive) | – |
| C/C(N)=C(/C#N)C(=O)COC(=O)C1CCN(C(=O)c2ccc(Cl)cc2)CC1 | 6.17% (inactive) | – |
| CC(Oc1ccc(Cl)cc1Cl)C(=O)/C=C/N(C)C (stereo not given) | -4.77% (inactive) | – |
| O=C(CN1CCSCC1)N/N=C/c1ccc(F)cc1F | – | 31.6 µM (active) |
| COC(OC)c1ccnc(SCc2ccccc2Cl)n1 | – | inactive |
| Cn1c(-c2ccc(F)cc2)cnc1SCC(=O)NNC(=O)Cc1ccccc1 | 0.789% (inactive) | – |
| Cn1nc(C(F)(F)F)cc1-c1ccc(/C=C(\C#N)C(=O)c2cccc(C(F)(F)F)c2)s1 | 0.518% (inactive) | – |
| N/C(=N\S(=O)(=O)c1cc(C(F)(F)F)cc(C(F)(F)F)c1)c1cccs1 | -0.599% (inactive) | – |
| COC(=O)CNC(=O)C(CCSC)NC(C)=O (stereo not given) (Ac-[ξM]-Gly-OMe) | -1.51% (inactive) | – |
| CC(=O)c1ccccc1NC(=O)CC1(CC(=O)O)CCCCC1 | -9.92% (inactive) | – |
| O=C(CSc1nnc2scc(-c3ccc(F)cc3)n12)NCc1ccco1 | -5.13% (inactive) | – |
| COc1ccc(OC)c(N=Cc2c(O)[nH]c3ccccc23)c1 | -3.97% (inactive) | – |
| Cc1ccc(C(C)(C)C)c(OCCCCN2CCCC2)c1 | -7.93% (inactive) | – |
| COC(=O)c1sccc1NC(=O)c1csc2c1CCCC2 | – | 22.4 µM (active) |

| Structure (SMILES) | activity, negative = inhibition | Potency |
| --- | --- | --- |
| CCOC(=O)C1CCN(C(=O)C2(NC(=O)Nc3cccc(F)c3)CCCCC2)CC1 | 4.32% (inactive) | – |
| COc1ccc(CC(=O)N[C@@H](CCSC)c2nc3ccccc3[nH]2)cc1 | – | 8.91 µM (active) |
| CC(C)=C1SC(N2CCN(c3cccc(C)c3)CC2)=NC1=O | -4.12% (inactive) | – |
| COc1cccc2cc(/C(C)=N/NC(=O)c3ccco3)oc12 | -2.36% (inactive) | – |
| c1ccc(C(c2ccccc2)N2CCN(Cc3nnnn3C3CCCCC3)CC2)cc1 | – | 7.94 µM (active) |
| CCN1CCC(=NNC(=O)c2ccc(C)c([N+](=O)[O-])c2)CC1 | – | 4.47 µM (active) |
| Cc1cc(/C=C2\SC(=Nc3ccc(N4CCOCC4)cc3)N(C)C2=O)c(C)n1-c1cccnc1 | -3.64% (inactive) | – |
| O=C(CN1CCN(c2ccc(O)cc2)CC1)NC1CCCc2ccccc21 (stereo not given) | – | 11.2 µM (active) |
| N#Cc1cccc(Nc2c3c(nc4ccccc24)CCCC3)c1 | 2.92% (inactive) | – |
| CC(C)(O)C(=O)NN(C(=O)c1ccccc1)c1cccc(Br)c1 | 7.28% (inactive) | – |
| Cc1cc(NC(=O)COn2nnc3ccccc32)no1 | 1.05% (inactive) | – |
| COc1ccc(/C(C)=N/Nc2cc(C(F)(F)F)ccc2Cl)c(OC)c1 | 15% (inactive) | – |
| N=c1c2c3c(sc2nc2n1CCCCC2)CCCC3 | 1.81% (inactive) | – |
| O=C(CN1CCN(C(=O)c2ccco2)CC1)Nc1ccc(Cl)c(C(F)(F)F)c1 | – | 17.8 µM (active) |
| Cc1cc(C(=O)Nc2ccccc2N2CCOCC2)c2ccccc2n1 | -2.76% (inactive) | – |
| Cc1cc(C)cc(NC(=O)CSc2ccccc2)c1 | -1.77% (inactive) | – |
| Cc1cnc(C(=O)OCC(=O)NCCCc2ccccc2)cn1 | -3.78% (inactive) | – |
| O=C(NCC1CCC(C(=O)O)CC1)OCc1ccccc1 (stereo not given) | -0.584% (inactive) | – |
| O=C(NNc1ccccn1)c1ccc(Cl)nc1 | -11.2% (inactive) | – |
| CCc1ccc(NC(=O)c2ccc(Cn3cc([N+](=O)[O-])cn3)cc2)cc1 | 13.5% (inactive) | – |
| COc1cccc(NC(=O)CC2C(=O)NCCN2C(=S)Nc2ccc(F)cc2)c1 (stereo not given) | 4.8% (inactive) | – |
| Cc1ccccc1OCCC(=O)OCC(=O)NC(C)c1ccccc1 (stereo not given) | 4.27% (inactive) | – |

— PubChem BioAssay AID1030 (National Center for Advancing Translational Sciences (NCATS), 2008)
